MCF10A rerep – inducers of DNA re-replication in MCF 10A breast cells | MCF 10A DNA re-replication, Hoechst nuclear intensity, 48 h | Potency, µM (series often up to 46.1 µM), inactives show top-dose activity, positive = re-replication, usual class: activators | actives 2.9% (n = 350,000) | AID 624296; also: potency is read from the fitted curve at half-maximal effect; % of control where 0% means no effect; nearly all actives have a fitted effect of over 50% in size
SW480 rerep – induces DNA re-replication in SW480 colon adenocarcinoma cells. SW480 DNA re-replication, Hoechst DNA content imaging, 48 h. Potency, µM (top dose mostly 46.1 µM), without a hit: at the top dose re-replication activation, usual class: activators. actives 1.8% (n = 340,000); also: potency is read from the fitted curve at half-maximal effect; % of control where 0% means no effect; nearly all actives have a fitted effect of over 55% in size
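Hoechst fluorescence of nuclei (405 nm excitation, 500-530 nm emission) measured by plate-scanning imager after 48 hr compound exposure at 37 C; re-replication scored as increased number of nuclei with elevated intensity.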
S-ASM inh – human S-ASM enzyme inhibition. P17405. placental ASM, HMU-PC fluorogenic substrate, 60 min. Potency, µM (highest dose often 57.5 µM), for the others: at the highest dose activity change, negative = inhibition, hits mostly inhibitors. actives 0.006% (n = 340,000). AID 504937; also: potency is read from the fitted curve at half-maximal effect
Target sequence (P17405 47-631 limits assumed): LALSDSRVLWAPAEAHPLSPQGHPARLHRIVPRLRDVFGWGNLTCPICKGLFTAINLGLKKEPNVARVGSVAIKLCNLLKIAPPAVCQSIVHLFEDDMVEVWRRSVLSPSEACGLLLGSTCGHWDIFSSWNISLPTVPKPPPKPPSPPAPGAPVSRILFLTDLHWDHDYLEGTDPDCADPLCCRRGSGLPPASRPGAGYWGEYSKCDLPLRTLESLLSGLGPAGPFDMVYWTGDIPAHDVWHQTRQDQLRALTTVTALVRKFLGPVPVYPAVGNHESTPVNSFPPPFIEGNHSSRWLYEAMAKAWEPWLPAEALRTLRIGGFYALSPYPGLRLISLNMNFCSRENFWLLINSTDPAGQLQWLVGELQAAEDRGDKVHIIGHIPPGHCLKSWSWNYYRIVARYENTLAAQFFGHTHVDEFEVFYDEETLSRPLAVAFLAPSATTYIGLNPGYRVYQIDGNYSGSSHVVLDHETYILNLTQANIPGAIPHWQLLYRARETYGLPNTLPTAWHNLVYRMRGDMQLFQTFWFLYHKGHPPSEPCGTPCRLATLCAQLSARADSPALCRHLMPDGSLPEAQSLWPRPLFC
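qHTS format. ASM enzyme prepared from human placenta hydrolyses the fluorogenic substrate HMU-PC0 (9 uM final) over 60 min at 37 °C after a 10 min compound preincubation.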
KB-3-1 tox – KB-3-1 parental cell cytotoxicity | actives 1.4% (n = 400,000) | KB-3-1 viability, CellTiter-Glo ATP luminescence, 72 h | Potency, µM (top dose mostly 46.1 µM), most hits filed as cytotoxic; also: potency is read from the fitted curve at half-maximal effect; % is scaled to controls: 0 for no effect and ±100 for the full control effect; nearly all actives have a fitted effect of over 60% in size
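KB-3-1 cells, DMEM (no phenol red) + 10% FBS; compound by pin transfer, 72 h, 37 °C. Readout: CellTiter-Glo luminescence after 10 min. Data normalized, curve-fitted.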
Giardia kill – kills Giardia lamblia. Giardia lamblia trophozoite viability. activity change, % at 7.66 µM, hits read low. actives 0.15% (n = 340,000). AID 540267; in the data active = activity change below about -80%; inconclusive = between about -30% and that limit;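 also: parasites exposed to compound for two days anaerobically before the ATP read; % is scaled to controls: 0 for no effect and ±100 for the full control effect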
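Giardia lamblia trophozoites (100 cells/well) were incubated with compounds for 48 h at 37 deg C under anaerobic conditions. Viability was read as ATP content by one-step luminescence after 15-30 min at room temperature.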
KB-V1 MDR tox – KB-V1 MDR subline cytotoxicity. KB-V1 MDR cells viability, CellTiter-Glo, 72 h. Potency, µM (highest dose often 46.1 µM), hits mostly cytotoxic. actives 3.4% (n = 400,000). AID 1347076; also: potency is read from the fitted curve at half-maximal effect; % is scaled to controls: 0 for no effect and ±100 for the full control effect; nearly all actives have a fitted effect of over 60% in size
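Drug-selected KB-V1 cells, grown in DMEM lacking phenol red with 10% FBS, receive compound titrations; after three days at 37 degrees C, surviving cell ATP is quantified by CellTiter-Glo luminescence and responses normalized and curve-fitted.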
The depositor's hits bear a star; [ ] = remark or other dose. Rows were chosen to be rich in hits. Some 6.9% of all compounds tested hit in one or more screens of this group. Unless noted, calls follow the shape of the dose curve; as a rule, active = well fitted curve in the direction sought with a large enough effect; inconclusive = small, poorly fitted or top-dose-only effect, or another doubt; inactive = no such curve, though single readings can be large; an effect the other way counts as inactive or inconclusive.

How did O=C1CCCc2c1cc(C(=O)O)c(=O)n2-c1ccccc1 do in these assays?
MCF10A rerep: -1%; SW480 rerep: -2%; S-ASM inh: 1%; KB-3-1 tox: inactive; Giardia kill: 8; KB-V1 MDR tox: inactive

How did COc1ccccc1CCn1c(N)cc(=O)[nH]c1=O do in these assays?
MCF10A rerep: 6%; SW480 rerep: -1%; S-ASM inh: 0%; KB-3-1 tox: inactive; Giardia kill: -7; KB-V1 MDR tox: inconclusive

Results for O=C(CN1CCOCC1)Nc1cccc(C(=O)Nc2cccc(C(F)(F)F)c2)c1 ?
MCF10A rerep: 1%; SW480 rerep: -5%; S-ASM inh: -2%; KB-3-1 tox: inactive; Giardia kill: 1; KB-V1 MDR tox: inactive

Results for O=C(Nc1ccc(Cl)cc1)N1CCC(CN2CCCCCC2)CC1 ?
KB-3-1 tox: inactive; KB-V1 MDR tox: inactive

What do the screens show for `COc1ccc(C(=O)Nc2nc(-c3cccs3)cs2)cc1`?
MCF10A rerep: inconclusive; SW480 rerep: -8%; S-ASM inh: -14%; KB-3-1 tox: inconclusive; Giardia kill: 20; KB-V1 MDR tox: 5.8µM*

Results for CC(C)C[C@@H]1CN(CCCC[C@H]2CNC(=O)C(=O)N2CCC2CCCCC2)C(=O)C(=O)N1CC1CCCCC1 ?
KB-3-1 tox: inactive; KB-V1 MDR tox: inactive

How did CC1(C)CC(=O)C2=C(C1)NC1=C(C(=O)c3ccccc31)C2c1ccc(O)cc1 (centres undefined) do in these assays?
MCF10A rerep: -1%; SW480 rerep: -2%; S-ASM inh: -6%; KB-3-1 tox: inactive; Giardia kill: 3; KB-V1 MDR tox: inactive

Results for CC1CCc2cc(F)ccc2N1C(=O)CSc1nnc2c(n1)[nH]c1ccc(F)cc12 (centres undefined) ?
MCF10A rerep: 17%; SW480 rerep: -3%; S-ASM inh: -3%; KB-3-1 tox: inactive; Giardia kill: -15; KB-V1 MDR tox: 21µM*

How did Cc1ccc(CN2CCC(CNc3ncnc4onc(-c5ccc(Cl)cc5)c34)CC2)cc1 do in these assays?
KB-3-1 tox: inactive; KB-V1 MDR tox: inactive

Results for Cc1nc2ccccc2c(=O)n1/N=C/c1c(O)ccc2ccccc12 ?
MCF10A rerep: 13%; SW480 rerep: 2.9µM*; S-ASM inh: -4%; KB-3-1 tox: inactive; Giardia kill: -20; KB-V1 MDR tox: inactive

What do the screens show for `C=CCn1c(=O)[nH]c2cc(C(=O)N3CCN(c4cccc(Cl)c4)CC3)ccc2c1=O`?
MCF10A rerep: 17%; SW480 rerep: 11%; S-ASM inh: -3%; KB-3-1 tox: inconclusive; Giardia kill: -22; KB-V1 MDR tox: 12µM*

How did COc1ccc(-c2nc(-n3c(C)c(C(C)=O)c(C(C)=O)c3C)sc2C)cc1OC do in these assays?
MCF10A rerep: inconclusive; SW480 rerep: -7%; S-ASM inh: 0%; KB-3-1 tox: inactive; Giardia kill: -24; KB-V1 MDR tox: 15µM*

How did COc1ccccc1-c1nn(CCC(=O)Nc2cccc(C(C)=O)c2)c2nc(C)cc(C)c12 do in these assays?
KB-3-1 tox: inactive; KB-V1 MDR tox: inconclusive

What do the screens show for `COc1ccc(-n2nc([N+](=O)[O-])c(=NCc3ccco3)n2O)cc1`?
MCF10A rerep: -2%; SW480 rerep: -3%; S-ASM inh: 3%; KB-3-1 tox: inactive; Giardia kill: -5; KB-V1 MDR tox: inactive

How did CCN=C(NS(=O)(=O)c1ccc(Br)cc1)c1ccc(Cl)cc1 do in these assays?
MCF10A rerep: 1.8µM*; SW480 rerep: -73%; S-ASM inh: 6%; KB-3-1 tox: inactive; Giardia kill: 13; KB-V1 MDR tox: inconclusive

How did Cn1cc(CCNC(=O)CC2C(=O)NCCN2Cc2cccc(Oc3ccccc3)c2)cn1 (centres undefined) do in these assays?
MCF10A rerep: inconclusive; SW480 rerep: 26µM*; S-ASM inh: -4%; KB-3-1 tox: inconclusive; Giardia kill: -3; KB-V1 MDR tox: inactive

Results for CCc1ccc(/C=N/NC(=O)c2cc(C3CC3)nc3ccc(Br)cc23)s1 ?
MCF10A rerep: 1.6µM*; SW480 rerep: 18µM*; S-ASM inh: -1%; KB-3-1 tox: 4.6µM*; Giardia kill: 0; KB-V1 MDR tox: 4.1µM*

What do the screens show for `O=C(CCC(=O)Nc1cc(C(F)(F)F)ccc1Cl)N/N=C\c1cc([N+](=O)[O-])ccc1O`?
MCF10A rerep: inconclusive; SW480 rerep: 15µM*; S-ASM inh: -4%[11.5 µM]; KB-3-1 tox: inactive; Giardia kill: -6; KB-V1 MDR tox: inactive

How did Oc1ccccc1C=NNC(=S)Nc1ccc(F)cc1 do in these assays?
MCF10A rerep: inconclusive; SW480 rerep: 55%; S-ASM inh: 80%; KB-3-1 tox: inconclusive; Giardia kill: -17; KB-V1 MDR tox: inactive

Results for CCOC(=O)c1ccc(/C=C2\c3ccccc3C(=O)N2c2ccccc2)cc1F ?
MCF10A rerep: -33%; SW480 rerep: 2%; S-ASM inh: -13%; KB-3-1 tox: inconclusive; Giardia kill: 63; KB-V1 MDR tox: inactive

How did N=c1c(C(=O)NCC2CCCO2)cc2c(=O)n3ccccc3nc2n1Cc1ccc(F)cc1 (centres undefined) do in these assays?
MCF10A rerep: 9.2µM*; SW480 rerep: 18µM*; S-ASM inh: 386%; KB-3-1 tox: inactive; Giardia kill: -6; KB-V1 MDR tox: inactive

How did N#Cc1ccc(NC(=O)c2cc(-c3cccc(Cl)c3)on2)cc1 do in these assays?
KB-3-1 tox: inactive; KB-V1 MDR tox: inconclusive

Results for Cc1ccc(S(=O)(=O)N(Cc2cc3ccc(C)cc3[nH]c2=O)c2ccccc2)cc1 ?
MCF10A rerep: 5%; SW480 rerep: -5%; S-ASM inh: -10%; KB-3-1 tox: inactive; Giardia kill: -7; KB-V1 MDR tox: inactive

What do the screens show for `O=S(=O)(c1ccccc1)N1CCN(c2cc(-c3ccccc3)nc3ncnn23)CC1`?
MCF10A rerep: -4%; SW480 rerep: 6%; S-ASM inh: 1%; KB-3-1 tox: inactive; Giardia kill: -2; KB-V1 MDR tox: inconclusive

How did CCSc1ccccc1C(=O)Nc1cccc(OC)c1 do in these assays?
MCF10A rerep: 0%; SW480 rerep: 1%; S-ASM inh: 1%; KB-3-1 tox: inactive; Giardia kill: 8; KB-V1 MDR tox: 18µM*

How did CC(C)C(=O)NC(c1ccco1)c1c(O)ccc2ccccc12 (centres undefined) do in these assays?
MCF10A rerep: 21µM*; SW480 rerep: 27%; S-ASM inh: 26%; KB-3-1 tox: inactive; Giardia kill: -5; KB-V1 MDR tox: inactive

What do the screens show for `CC(Sc1nnc(NC2CC2)s1)C(=O)Nc1ccc(N2CCOCC2)cc1` (centres undefined)?
MCF10A rerep: 4%; SW480 rerep: -7%; S-ASM inh: 6%; KB-3-1 tox: inactive; Giardia kill: -14; KB-V1 MDR tox: inactive

How did CNC(=S)N1N=C(c2ccc(OC)cc2)CC1c1ccccc1Cl (centres undefined) do in these assays?
MCF10A rerep: 14%; SW480 rerep: -12%; S-ASM inh: -6%; KB-3-1 tox: inactive; Giardia kill: 3; KB-V1 MDR tox: inactive
